From the supplement of paper PMC10849652
Targets with a hit are over-represented here; the source holds about 7,900 in all. About 0.6% of all pairs of compound and target were hits.

Assays:
Assay in all cases: log2 fold change, soluble protein after heating vs DMSO (PISA); higher = thermal stabilisation; K562 cells, 10 uM, 30 min; active = over 0.2 and 3.5 SD of the protein, either way, in both replicates (recomputed)
filanesib = compound: CON(C)C(=O)N1N=C(c2cc(F)ccc2F)S[C@@]1(CCCN)c1ccccc1 [filanesib]
In short: (§1)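 Soluble protein was quantified by TMTpro 16plex LC-MS/MS after channel sums were equalised. It was obtained as the supernatant after 21,000xg for 90 min from pooled aliquots of K562 cells (2×10^6 cells/mL, 10 μM compound, 30 min) heated for 3 min across 48°C-58°C and extracted in PBS with 0.5% NP-40 at 4°C. Thermal stability values are relative to control samples and come from duplicates. They are given as log2 fold changes.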

zotarolimus = compound: CO[C@H]1C[C@@H]2CC[C@@H](C)[C@@](O)(O2)C(=O)C(=O)N2CCCC[C@H]2C(=O)O[C@H]([C@H](C)C[C@@H]2CC[C@H](n3cnnn3)[C@H](OC)C2)CC(=O)[C@H](C)/C=C(\C)[C@@H](O)[C@@H](OC)C(=O)[C@H](C)C[C@H](C)/C=C/C=C/C=C/1C [zotarolimus]
In short: as §1

alisertib = compound: COc1cc(Nc2ncc3c(n2)-c2ccc(Cl)cc2C(c2c(F)cccc2OC)=NC3)ccc1C(=O)O [alisertib]
In short: as §1

[1] = compound: COc1cc2nc(-c3cc(F)ccc3O)nc(N[C@@H]3CNC[C@H]3C(C)(C)O)c2cc1OC
In short: as §1

gefitinib = compound: COc1cc2ncnc(Nc3ccc(F)c(Cl)c3)c2cc1OCCCN1CCOCC1 [gefitinib]
In short: as §1

[2] = compound: COc1cccc2cc(-c3nc([C@H]4CC[C@H](C(=O)O)CC4)n4ncnc(N)c34)[nH]c12
In short: as §1

lapatinib = compound: CS(=O)(=O)CCNCc1ccc(-c2ccc3ncnc(Nc4ccc(OCc5cccc(F)c5)c(Cl)c4)c3c2)o1 [lapatinib]
In short: as §1

pictilisib = compound: CS(=O)(=O)N1CCN(Cc2cc3nc(-c4cccc5[nH]ncc45)nc(N4CCOCC4)c3s2)CC1 [pictilisib]
In short: as §1

idasanutlin = compound: COc1cc(C(=O)O)ccc1NC(=O)[C@@H]1N[C@@H](CC(C)(C)C)[C@](C#N)(c2ccc(Cl)cc2F)[C@H]1c1cccc(Cl)c1F [idasanutlin]
In short: as §1

[3] = compound: COC1=CC=C(C=C1)CN2C=CC3=C2C=C(C=C3)C(=O)NO
In short: as §1

Measured: log2 fold change

TMEM8A (UniProt Q9HCN3)
inactive: filanesib 0.188 | zotarolimus -0.093 | alisertib -0.153 | [1] -0.008 | gefitinib -0.038 | [2] 0.085 | lapatinib 0.065 | pictilisib 0.121

XIAP (UniProt P98170)
inactive: filanesib 0.046 | zotarolimus 0.008 | idasanutlin 0.009 | alisertib 0.089 | [1] 0.085 | gefitinib 0.115 | [2] 0 | lapatinib -0.01 | pictilisib 0.054

VDAC1 (UniProt C9JI87)
inactive: filanesib 0.001 | zotarolimus -0.217 | idasanutlin -0.018 | alisertib -0.119 | [1] 0.161 | gefitinib -0.014 | [2] -0.014 | lapatinib -0.182

UBAP2L (UniProt F8W726)
inactive: alisertib -0.074 | [1] -0.069 | gefitinib -0.012 | [2] -0.084 | lapatinib 0.067 | pictilisib 0.078

WARS1 (UniProt G3V5U1)
inactive: [3] -0.557 | filanesib 0.025 | alisertib 0.391 | [2] -0.105

WARS1 (UniProt G3V277)
inactive: [3] -0.163 | filanesib 0.066 | idasanutlin 0.127 | alisertib 0.04 | gefitinib 0.021 | [2] 0.145 | pictilisib 0.095

TMEM41A (UniProt Q96HV5)
inactive: [3] -0.123 | filanesib -0.158 | idasanutlin 0.024 | alisertib -0.096 | [1] 0.088 | gefitinib 0.034 | [2] 0.092 | lapatinib -0.106 | pictilisib -0.047

VPS72 isoform 2 (UniProt Q15906)
UniProt Q15906, sequence (Q15906 whole entry, looked up): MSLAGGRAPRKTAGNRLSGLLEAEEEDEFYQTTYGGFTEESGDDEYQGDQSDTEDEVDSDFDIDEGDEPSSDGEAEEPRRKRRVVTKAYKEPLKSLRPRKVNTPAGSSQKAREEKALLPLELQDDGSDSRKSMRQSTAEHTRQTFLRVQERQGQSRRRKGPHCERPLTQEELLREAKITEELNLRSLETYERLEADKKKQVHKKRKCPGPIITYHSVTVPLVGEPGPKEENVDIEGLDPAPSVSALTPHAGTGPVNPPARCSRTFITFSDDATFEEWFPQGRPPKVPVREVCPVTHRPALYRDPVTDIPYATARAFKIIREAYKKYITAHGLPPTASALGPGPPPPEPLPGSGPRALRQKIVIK
inactive: filanesib 0.084 | zotarolimus -0.008 | idasanutlin 0.062 | alisertib -0.066 | [1] -0.047 | gefitinib 0.033 | [2] -0.094 | lapatinib 0.012

WARS1 (UniProt G3V3P2)
inactive: filanesib 0.087

XAB2 (UniProt Q9HCS7)
UniProt Q9HCS7, sequence (Q9HCS7 whole entry, looked up): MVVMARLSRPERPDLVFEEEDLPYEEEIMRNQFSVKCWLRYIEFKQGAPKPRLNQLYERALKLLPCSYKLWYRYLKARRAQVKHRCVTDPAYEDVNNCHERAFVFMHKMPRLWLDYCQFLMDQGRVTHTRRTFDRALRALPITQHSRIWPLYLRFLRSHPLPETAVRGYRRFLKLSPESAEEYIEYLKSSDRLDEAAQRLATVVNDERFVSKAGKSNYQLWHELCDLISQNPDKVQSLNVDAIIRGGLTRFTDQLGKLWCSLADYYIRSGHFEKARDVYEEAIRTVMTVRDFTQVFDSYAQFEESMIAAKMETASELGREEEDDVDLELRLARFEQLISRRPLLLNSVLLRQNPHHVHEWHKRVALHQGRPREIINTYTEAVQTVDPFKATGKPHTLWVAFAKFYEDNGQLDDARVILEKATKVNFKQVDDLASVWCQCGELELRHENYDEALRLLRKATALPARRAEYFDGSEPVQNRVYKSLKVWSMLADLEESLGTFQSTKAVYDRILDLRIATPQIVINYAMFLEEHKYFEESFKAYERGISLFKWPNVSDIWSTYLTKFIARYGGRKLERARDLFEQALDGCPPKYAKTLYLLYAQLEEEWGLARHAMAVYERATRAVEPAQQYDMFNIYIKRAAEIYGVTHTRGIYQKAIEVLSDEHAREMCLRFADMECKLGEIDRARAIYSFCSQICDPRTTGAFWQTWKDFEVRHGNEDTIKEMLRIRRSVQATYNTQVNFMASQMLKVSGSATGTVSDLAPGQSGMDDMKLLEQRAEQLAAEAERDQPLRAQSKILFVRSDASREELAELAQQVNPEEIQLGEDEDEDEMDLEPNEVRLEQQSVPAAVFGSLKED
inactive: [3] -0.174 | alisertib -0.12 | [2] 0.105

TSPAN13 (UniProt O95857)
UniProt O95857, sequence (O95857 whole entry, looked up): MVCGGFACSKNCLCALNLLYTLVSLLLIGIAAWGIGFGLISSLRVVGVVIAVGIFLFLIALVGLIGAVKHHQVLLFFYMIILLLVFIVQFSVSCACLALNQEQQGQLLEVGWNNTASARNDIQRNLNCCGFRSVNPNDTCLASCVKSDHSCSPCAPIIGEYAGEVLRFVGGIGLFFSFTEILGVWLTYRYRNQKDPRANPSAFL
inactive: filanesib -0.041 | zotarolimus 0.022 | alisertib -0.164 | [1] -0.013 | gefitinib 0.047 | [2] -0.064 | lapatinib -0.053 | pictilisib 0.053

TVP23C (UniProt Q96ET8)
UniProt Q96ET8, sequence (Q96ET8 whole entry, looked up): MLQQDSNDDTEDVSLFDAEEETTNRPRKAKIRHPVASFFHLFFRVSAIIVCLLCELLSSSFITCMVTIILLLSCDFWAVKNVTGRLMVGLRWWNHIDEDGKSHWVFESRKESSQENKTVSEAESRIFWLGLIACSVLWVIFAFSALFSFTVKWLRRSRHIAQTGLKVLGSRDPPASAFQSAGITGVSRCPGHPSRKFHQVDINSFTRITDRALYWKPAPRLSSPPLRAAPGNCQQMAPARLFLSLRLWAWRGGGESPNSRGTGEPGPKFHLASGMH
inactive: zotarolimus -0.006 | idasanutlin -0.124 | alisertib 0.007 | [1] -0.024 | [2] 0.235 | lapatinib -0.14 | pictilisib -0.029

WDR4 isoform 3 (UniProt P57081)
inactive: filanesib -0.007 | pictilisib 0.359

TRIM5 (UniProt Q9C035)
inactive: filanesib 0.121 | zotarolimus -0.066 | idasanutlin -0.086

USP48 (UniProt Q86UV5)
UniProt Q86UV5, sequence (Q86UV5 whole entry, looked up): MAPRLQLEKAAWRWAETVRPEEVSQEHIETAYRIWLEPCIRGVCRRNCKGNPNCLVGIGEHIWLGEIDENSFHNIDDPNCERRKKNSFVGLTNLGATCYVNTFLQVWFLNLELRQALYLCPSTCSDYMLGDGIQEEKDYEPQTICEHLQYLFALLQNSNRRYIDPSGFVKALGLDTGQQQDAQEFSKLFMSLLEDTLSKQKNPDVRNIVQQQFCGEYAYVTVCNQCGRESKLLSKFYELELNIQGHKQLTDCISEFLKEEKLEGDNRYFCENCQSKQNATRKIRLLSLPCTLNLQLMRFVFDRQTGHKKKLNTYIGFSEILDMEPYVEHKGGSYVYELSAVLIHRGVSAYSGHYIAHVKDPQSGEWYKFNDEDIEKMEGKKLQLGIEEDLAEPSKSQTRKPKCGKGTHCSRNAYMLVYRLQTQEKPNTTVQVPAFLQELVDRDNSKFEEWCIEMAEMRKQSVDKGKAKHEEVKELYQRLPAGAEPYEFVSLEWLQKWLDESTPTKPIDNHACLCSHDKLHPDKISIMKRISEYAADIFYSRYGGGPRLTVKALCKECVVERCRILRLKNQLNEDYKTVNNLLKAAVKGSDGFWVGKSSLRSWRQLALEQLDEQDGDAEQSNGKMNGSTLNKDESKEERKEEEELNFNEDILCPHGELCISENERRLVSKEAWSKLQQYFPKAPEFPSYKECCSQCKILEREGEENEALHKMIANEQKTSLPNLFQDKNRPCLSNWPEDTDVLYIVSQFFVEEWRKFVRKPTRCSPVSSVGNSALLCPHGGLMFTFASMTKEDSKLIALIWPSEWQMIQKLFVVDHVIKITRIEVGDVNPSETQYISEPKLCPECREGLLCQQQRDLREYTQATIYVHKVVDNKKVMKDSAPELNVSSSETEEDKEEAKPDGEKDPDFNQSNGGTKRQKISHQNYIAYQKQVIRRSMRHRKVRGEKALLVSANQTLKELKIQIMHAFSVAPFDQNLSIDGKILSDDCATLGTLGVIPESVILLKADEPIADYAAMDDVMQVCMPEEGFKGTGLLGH
inactive: filanesib -0.016 | alisertib 0.19 | gefitinib 0.053 | [2] -0.031

WDR75 (UniProt Q8IWA0)
inactive: [3] -0.071 | zotarolimus -0.078 | idasanutlin 0.177 | alisertib -0.054 | [1] -0.04 | gefitinib 0.198 | [2] -0.078 | lapatinib -0.011

ULBP1 (UniProt Q9BZM6)
inactive: filanesib 0.071 | zotarolimus 0.022 | idasanutlin 0.036 | alisertib -0.023 | [1] 0.164 | [2] 0.001 | lapatinib 0.002

VWA3B isoform 6 (UniProt Q502W6)
UniProt Q502W6, sequence (Q502W6 whole entry, looked up): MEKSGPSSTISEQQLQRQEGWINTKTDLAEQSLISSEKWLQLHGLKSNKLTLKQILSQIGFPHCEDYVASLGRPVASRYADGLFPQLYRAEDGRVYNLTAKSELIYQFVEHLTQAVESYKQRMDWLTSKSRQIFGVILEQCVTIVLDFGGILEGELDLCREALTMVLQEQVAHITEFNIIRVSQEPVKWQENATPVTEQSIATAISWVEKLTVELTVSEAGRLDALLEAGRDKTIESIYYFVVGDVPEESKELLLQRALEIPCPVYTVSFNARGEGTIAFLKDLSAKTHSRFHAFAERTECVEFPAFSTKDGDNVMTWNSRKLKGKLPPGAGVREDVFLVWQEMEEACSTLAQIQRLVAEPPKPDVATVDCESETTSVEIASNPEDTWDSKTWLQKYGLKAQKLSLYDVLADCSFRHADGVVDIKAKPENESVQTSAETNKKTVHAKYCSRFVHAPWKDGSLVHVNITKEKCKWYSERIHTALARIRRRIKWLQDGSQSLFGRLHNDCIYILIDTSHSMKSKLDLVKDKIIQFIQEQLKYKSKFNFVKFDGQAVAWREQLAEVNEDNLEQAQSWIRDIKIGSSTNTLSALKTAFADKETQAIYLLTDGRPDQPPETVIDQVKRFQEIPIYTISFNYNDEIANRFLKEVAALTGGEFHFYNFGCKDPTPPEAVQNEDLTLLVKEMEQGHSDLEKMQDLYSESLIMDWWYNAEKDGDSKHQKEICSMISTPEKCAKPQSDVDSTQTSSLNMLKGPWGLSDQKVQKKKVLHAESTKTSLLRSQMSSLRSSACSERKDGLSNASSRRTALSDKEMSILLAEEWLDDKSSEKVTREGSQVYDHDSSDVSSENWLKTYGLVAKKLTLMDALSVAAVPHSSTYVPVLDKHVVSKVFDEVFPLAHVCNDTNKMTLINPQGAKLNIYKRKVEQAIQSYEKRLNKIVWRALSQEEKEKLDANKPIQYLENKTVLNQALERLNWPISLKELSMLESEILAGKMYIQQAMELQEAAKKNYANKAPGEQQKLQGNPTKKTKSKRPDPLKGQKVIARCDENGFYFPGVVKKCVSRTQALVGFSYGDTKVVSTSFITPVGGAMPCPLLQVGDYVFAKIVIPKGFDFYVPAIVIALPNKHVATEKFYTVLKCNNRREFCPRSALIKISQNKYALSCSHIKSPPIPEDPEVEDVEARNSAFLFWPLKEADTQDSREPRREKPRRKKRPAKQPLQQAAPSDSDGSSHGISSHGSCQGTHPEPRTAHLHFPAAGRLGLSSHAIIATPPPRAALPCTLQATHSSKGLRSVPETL
inactive: [3] -0.156 | zotarolimus -0.083 | idasanutlin -0.41 | alisertib -0.081 | [1] -0.272 | gefitinib 0.008 | [2] -0.022 | lapatinib 0.079 | pictilisib 0.118

UTP20 (UniProt O75691)
inactive: [1] -0.087 | lapatinib 0.076

WARS1 (UniProt G3V227)
inactive: zotarolimus 0.086 | idasanutlin -0.047

UBXN8 (UniProt O00124)
inactive: filanesib 0.069 | zotarolimus -0.028 | idasanutlin -0.116 | [1] -0.035 | lapatinib 0.023 | pictilisib -0.002

TMEM104 (UniProt Q8NE00)
inactive: [3] 0.134 | zotarolimus -0.01 | idasanutlin -0.081 | alisertib -0.012 | [1] 0.016 | gefitinib 0.061 | [2] 0.164 | lapatinib -0.156 | pictilisib -0.341

UBE2J2 isoform 3 (UniProt Q8N2K1)
UniProt Q8N2K1, sequence (Q8N2K1 whole entry, looked up): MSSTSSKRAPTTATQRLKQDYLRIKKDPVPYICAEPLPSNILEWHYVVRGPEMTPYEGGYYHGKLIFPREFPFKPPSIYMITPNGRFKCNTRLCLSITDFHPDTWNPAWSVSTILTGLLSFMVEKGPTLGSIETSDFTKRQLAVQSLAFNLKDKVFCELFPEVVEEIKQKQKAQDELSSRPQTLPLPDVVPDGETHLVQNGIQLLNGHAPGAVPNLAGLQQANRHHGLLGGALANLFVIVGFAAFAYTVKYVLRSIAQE
inactive: filanesib 0.146 | zotarolimus -0.031 | idasanutlin 0.092 | [1] 0.134 | lapatinib -0.07 | pictilisib -0.145

UFM1 isoform 2 (UniProt P61960)
UniProt P61960, sequence (P61960 whole entry, looked up): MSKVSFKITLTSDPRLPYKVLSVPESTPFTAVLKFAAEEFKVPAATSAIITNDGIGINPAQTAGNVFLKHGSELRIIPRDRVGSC
inactive: filanesib -0.12 | zotarolimus -0.048 | idasanutlin 0 | alisertib -0.067 | [1] -0.085 | gefitinib 0.027 | [2] 0.008 | lapatinib -0.052 | pictilisib -0.062

U2AF1L5 (UniProt P0DN76)
inactive: [3] -0.034 | idasanutlin -0.051 | alisertib -0.517 | gefitinib -0.048 | [2] -0.238

UBE2D1 (UniProt P51668)
UniProt P51668, sequence (P51668 whole entry, looked up): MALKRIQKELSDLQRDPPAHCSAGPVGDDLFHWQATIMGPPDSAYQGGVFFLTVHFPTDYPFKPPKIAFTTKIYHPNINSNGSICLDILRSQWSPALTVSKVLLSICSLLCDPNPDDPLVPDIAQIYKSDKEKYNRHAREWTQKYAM
inactive: filanesib -0.003 | zotarolimus -0.006 | idasanutlin -0.083 | alisertib 0.094 | [1] 0.137 | gefitinib -0.012 | [2] 0.002 | lapatinib -0.063 | pictilisib 0.021

TMEM219 (UniProt Q86XT9)
inactive: filanesib -0.065 | zotarolimus -0.181 | idasanutlin -0.017 | [1] -0.011 | gefitinib -0.029 | lapatinib 0.058 | pictilisib -0.277

TRPT1 isoform 4 (UniProt Q86TN4)
inactive: [3] -0.088 | filanesib -0.053 | idasanutlin -0.194 | alisertib -0.055 | [2] -0.061

TRIQK (UniProt Q629K1)
UniProt Q629K1, sequence (Q629K1 whole entry, looked up): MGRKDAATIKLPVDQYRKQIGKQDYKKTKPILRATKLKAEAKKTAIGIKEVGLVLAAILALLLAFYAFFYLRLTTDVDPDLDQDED
inactive: [3] -0.002 | filanesib 0.1 | zotarolimus -0.08 | alisertib -0.142 | [2] 0.106

TXNRD1 isoform 7 (UniProt Q16881)
inactive: filanesib -0.034 | [1] 0.242 | lapatinib -0.07 | pictilisib 0.037

TRIM23 (UniProt P36406)
inactive: [3] 0.019 | filanesib -0.031 | zotarolimus 0.036 | alisertib -0.078 | gefitinib 0.012 | [2] 0.039 | pictilisib 0.204

UBXN10 (UniProt Q96LJ8)
UniProt Q96LJ8, sequence (Q96LJ8 whole entry, looked up): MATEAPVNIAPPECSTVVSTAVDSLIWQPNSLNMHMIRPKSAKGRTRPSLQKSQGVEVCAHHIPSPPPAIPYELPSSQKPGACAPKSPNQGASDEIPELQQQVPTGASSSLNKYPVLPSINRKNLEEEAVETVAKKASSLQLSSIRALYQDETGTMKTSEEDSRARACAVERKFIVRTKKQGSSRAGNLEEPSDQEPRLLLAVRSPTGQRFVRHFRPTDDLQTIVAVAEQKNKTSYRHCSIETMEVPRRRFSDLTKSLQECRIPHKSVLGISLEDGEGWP
inactive: [3] 0.059 | filanesib 0.038 | zotarolimus -0.049 | alisertib 0.016 | [1] -0.071 | gefitinib -0.079 | [2] -0.11 | lapatinib 0.097 | pictilisib -0.008

TMEM268 isoform 3 (UniProt Q5VZI3)
inactive: filanesib -0.064 | zotarolimus 0.104 | idasanutlin -0.135 | alisertib 0.014 | [1] -0.25 | gefitinib -0.079 | [2] 0.001 | lapatinib 0.09 | pictilisib -0.088

WDR46, A0A0G2JJL1
inactive: [3] -0.108 | filanesib 0.533 | alisertib -0.167 | [1] -0.134 | gefitinib 0.039 | [2] -0.207 | lapatinib 0.154
